SMILES strings stand for the structures. Screen size: about 330,000 compounds; about 1,700 (0.52%) were called active. What follows is part of a selection rich in actives, with near analogues and random picks from the rest. Unmarked numbers belong to inactive results.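 How the source made its calls: active means GFP response versus DMSO above a set limit, roughly screen mean plus 3 SD (cut at about 180% in these data); inconclusive means fewer than 70 cells counted for a yeast strain; inactive means the rest.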

This test can be described thus: modulators of MEP2-GFP levels in yeast, primary screen, S. cerevisiae, multiplex flow cytometry, MLPCN library (AID 2016).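 Further: median GFP fluorescence of the barcode-gated MEP2-GFP cells per well.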 Conditions: S. cerevisiae MEP2-GFP strain, 3 h, at 10 µM, hits give high values, 100% = DMSO control level. Background: Flow cytometry measures light scatter and fluorescence of single cells or particles in a stream.
As to `Cc1oc(-c2ccccc2F)nc1CS(=O)CC(=O)NCCN1CCCCC1C` (stereo not given), the GFP response vs DMSO is 103%.

On to `CN(Cc1ccc(F)cc1)C(=O)CN1C(=O)c2ccccc2S1(=O)=O`, for which the GFP response vs DMSO is 95%.

Regarding `O=C(C(Cc1ccccc1)n1cccc1)N1CCN(C2CCCCC2)CC1` (stereo not given), the GFP response vs DMSO is 96.8%.

`CCOC(=O)N1CCN(C(=O)COc2ccc(Cl)cc2C)CC1`: the GFP response vs DMSO was 184% [may fluoresce violet] (active).

Regarding `Cc1nc(-c2ccc(F)cc2)c(CC(=O)Nc2cc(S(=O)(=O)N3CCCCC3)ccc2C)s1`, the GFP response vs DMSO is 105%.

Turning to `N#CCCN1CCN(S(=O)(=O)c2ccc(S(=O)(=O)NC3CCCCC3)cc2)CC1`, the GFP response vs DMSO is 107%.

As for `O=C(Nc1ccc(F)c([N+](=O)[O-])c1)C1CC(=O)N(Cc2ccccc2)C1` (stereo not given), the GFP response vs DMSO was 101%.

For the compound `CC(C)CC(CO)N1CCN(C(=O)c2ccc(Cl)cc2Cl)CCC1=O` (stereo not given), the GFP response vs DMSO was 96.1%.

On to `CNS(=O)(=O)c1cccc(C(=O)NC2CCCc3ccccc32)c1` (stereo not given), for which the GFP response vs DMSO is 102%.

Consider `C#CCOCCOCCOCCNc1nc(N2CCN(C(=O)C(Cc3ccc(O)cc3)n3cc(C(N)CC(C)C)nn3)CC2)nc(N2CCN(C(=O)C(Cc3ccc(O)cc3)n3cc(C(N)C(C)CC)nn3)CC2)n1` (stereo not given), for which the GFP response vs DMSO is 93.7%.

With `O=C(c1ccncc1)c1ccc([N+](=O)[O-])cc1`, the GFP response vs DMSO was 90.2%.

For `COc1ccc(C)cc1NC(=O)CN1c2cccc3cccc(c23)S1(=O)=O`, the GFP response vs DMSO was 101%.

For `Cc1ccc(-c2csc(N(Cc3ccco3)C(=O)c3cccs3)n2)cc1`, the GFP response vs DMSO was 109%.

Consider `COc1ccc(NC(=O)CN(C)C(=O)CC2CCCCC2)cc1`, for which the GFP response vs DMSO was 102%.

On to `Cc1cc2cc3c(cc2nc1SCC(=O)Nc1c(C)cccc1C)CCC3`, for which the GFP response vs DMSO was 94.7%.

On to `COc1ccc(OCc2ccc(-c3nc4ccccc4c(=O)n3N)o2)cc1`, for which the GFP response vs DMSO is 249% [may fluoresce violet] (active).

On to `CC12c3ccccc3C(c3ccccc31)C1C(=O)N(Cc3cccnc3)C(=O)C12` (stereo not given), for which the GFP response vs DMSO is 107%.

As for `O=C(c1cccs1)N(Cc1cc2ccccc2[nH]c1=O)CC1CCCO1` (stereo not given), the GFP response vs DMSO is 103%.

Take `Cc1onc(-c2ccccc2)c1C(=O)NNC(=S)NC(=O)c1ccc(F)cc1`: the GFP response vs DMSO was 176% [may fluoresce violet] (active).

In the case of `CCc1ccc(S(=O)(=O)N/N=C\c2ccc([N+](=O)[O-])o2)cc1`, the GFP response vs DMSO is 105%.

For the compound `Cn1c2ccccc2c2c(C(=O)N3CCN(c4ccc(F)cc4)CC3)cn(C3CCCC3)c(=O)c21`, the GFP response vs DMSO is 116%.

As to `Cc1nn(Cc2ccccc2)c(C)c1NS(=O)(=O)c1ccccc1`, the GFP response vs DMSO is 111%.

With `O=c1c2ccccc2nc(N/N=C/c2ccccc2)n1O`, the GFP response vs DMSO was 95.1%.

Consider `Cc1ccc(SCC2=NNC(=O)C2)cc1`, for which the GFP response vs DMSO is 249% [may fluoresce violet] (active).

Turning to `Cc1cc(C)c(OCCN2CC(C)OC(C)C2)c(Br)c1` (stereo not given), the GFP response vs DMSO was 101%.

On to `Cc1cc(C)c(C(N)=O)c(Cl)n1`, for which the GFP response vs DMSO was 104%.

Consider `COc1ccc(Cl)cc1NC(=O)COC(=O)C(CC(C)C)N1C(=O)C2CC=CCC2C1=O` (stereo not given), for which the GFP response vs DMSO was 90.8%.

For the compound `COc1ccc(-c2nc(N)sc2C2(O)C(=O)Nc3c(Br)cc(F)cc32)cc1OC` (stereo not given), the GFP response vs DMSO was 103%.

Take `COc1cccc(-c2nc(CS(=O)(=O)CC(=O)NCCc3ccc(OC)c(OC)c3)c(C)o2)c1`: the GFP response vs DMSO was 98.7%.

Consider `Cc1ccc(Nc2nc(C)cc(C)c2C(N)=O)cc1`, for which the GFP response vs DMSO was 209% [may fluoresce violet] (active).

`O=C(CC1SC(N2CCOCC2)=NC1=O)Nc1ccccc1F` (stereo not given): the GFP response vs DMSO is 91.9%.

With `O=C(CCC(=O)N1CCN(S(=O)(=O)c2ccccc2)CC1)NC1CCCc2ccccc21` (stereo not given), the GFP response vs DMSO is 108%.

On to `Cc1ccc(-c2nc(CS(=O)(=O)CC(=O)NCc3ccc4c(c3)OCO4)c(C)o2)cc1`, for which the GFP response vs DMSO is 102%.

Turning to `COC(=O)C[n+]1cccc2ccccc21`, the GFP response vs DMSO is 221% (active).

In the case of `O=C(CSc1ncnc2sccc12)N1CCN(C(=O)c2cccs2)CC1`, the GFP response vs DMSO is 105%.

For `CCOC(=O)N1CCN(S(=O)(=O)c2ccc(-n3cnnn3)cc2)CC1`, the GFP response vs DMSO was 93.2%.

Consider `Nc1nnc(SCC(=O)OCc2ccc(Cl)c(Cl)c2)s1`, for which the GFP response vs DMSO was 95.3%.

With `CCC(=O)Nc1ccc(C(=O)N2CCN(C(=O)c3ccco3)CC2)cc1`, the GFP response vs DMSO was 104%.

For `CCc1ccccc1OCC(=O)Nc1ccc2c(c1)OCCO2`, the GFP response vs DMSO is 366% [may fluoresce violet] (active).

Consider `O=C(NCC(=O)N1CCN(c2ccccc2F)CC1)c1cccs1`, for which the GFP response vs DMSO is 111%.

For the compound `CCOc1cc(N2CCOCC2)c(OCC)cc1NC(=O)COc1cccc2cccnc12`, the GFP response vs DMSO was 295% [may fluoresce violet] (active).

Take `COc1ccc(NC(=O)CSc2nncc(=O)n2N)cc1OC`: the GFP response vs DMSO is 104%.

Consider `CC(=O)NC(CC(=O)Nc1ccc(S(=O)(=O)N2CCOCC2)cc1)c1ccccc1` (stereo not given), for which the GFP response vs DMSO is 95.3%.

For the compound `COc1ccc(NS(=O)(=O)c2cc(C(=O)Nc3ccccc3C(=O)O)ccc2C)cc1`, the GFP response vs DMSO is 95.4%.

As to `Cc1ccc2sc(N(CCN(C)C)C(=O)/C=C/c3cccs3)nc2c1C`, the GFP response vs DMSO is 253% [may fluoresce violet] (active).

Regarding `Cc1ccc(N(C(=O)CNC(=O)c2ccco2)C(C(=O)NC2CCCC2)c2ccncc2)cc1` (stereo not given), the GFP response vs DMSO was 359% [may fluoresce violet] (active).

With `COc1ccc(S(=O)(=O)N(C)CC(=O)NCCCN2CCOCC2)cc1Cl`, the GFP response vs DMSO is 95.1%.

As to `CCCCCn1c(=O)[nH]c2cc(C(=O)NCCCN3CCCCC3C)ccc2c1=O` (stereo not given), the GFP response vs DMSO is 127%.

With `CC(C)(C)C1CCC(C(=O)NCC(c2cccs2)N2CCOCC2)CC1` (stereo not given), the GFP response vs DMSO is 99%.

In the case of `NC(=O)c1nsc(C(=O)N(CCCN2CCOCC2)C(C(=O)NC2CCCCC2)c2ccc(Cl)cc2)c1N` (stereo not given), the GFP response vs DMSO is 238% [may fluoresce violet] (active).

As for `COc1ccc(N2C(=O)CCC(C(=O)N(C)C3CCCCC3)C2c2ccc(OC)c(OC)c2)cc1` (stereo not given), the GFP response vs DMSO was 99.1%.

With `CCCCNC(=O)C1(O)c2ccccc2NC(=O)N1c1ccc(Cl)cc1` (stereo not given), the GFP response vs DMSO was 108%.

Take `O=C(CN1CCN(C/C=C/c2ccccc2)CC1)Nc1ccc(F)cc1F`: the GFP response vs DMSO is 100%.

On to `Cc1ccc2nnn(Cc3cccc(C(C)(C)C)c3O)c2c1`, for which the GFP response vs DMSO was 92.5%.

As to `Cc1cccc[n+]1CC(=O)c1ccccc1`, the GFP response vs DMSO was 113%.

These data come from PubChem BioAssay AID2016 (NMMLSC, 2009).
